Measurements as given in PubChem BioAssay (EPA / NIEHS).
Values joined by “and” are separate entries in the source; they are usually repeats but may differ in a detail not shown here. Equal values may be shown once. Results filed as inconclusive are left out. Some compounds were tested as several samples or in several runs, with calls that do not always agree. Active and inactive are the calls of the source. Rule for the calls, unless noted: active = hit-call score of the fitted dose curve at least 0.9, where 1 is the maximum; inactive = score below 0.9.

How the values were obtained:
[1] = read-out: TIMP metallopeptidase inhibitor 2 (TIMP2), TIMP2 (gene 7077); assay: BSK_hDFCGF_TIMP2: BioMAP Diversity Plus: hDFCGF Assay for TIMP metallopeptidase inhibitor 2 (TIMP2) Biomarker Activity (AID 2284289); details: primary human foreskin fibroblasts
Method in brief: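 Primary human foreskin fibroblasts in the hDFCGF system, dosed for 24 h; TIMP-2 level measured by ELISA, fitted in the positive direction against DMSO; cytotoxicity checked in parallel by sulforhodamine B total protein staining.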

[2] = read-out: Interleukin-1 alpha (IL1a), IL1A (gene 3552); assay: BSK_IMphg_IL1a: BioMAP Diversity Plus: IMphg Assay for Interleukin-1 alpha (IL1a) Biomarker Activity (AID 2284290); details: primary human endothelial cells with macrophages
Method in brief: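 IL-1α is quantified by ELISA at 24 h in the endothelial/macrophage IMphg co-culture, with gain of signal fitted relative to DMSO. Parallel SRB total-protein staining flags overt toxicity.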

[3] = read-out: E-selectin (Homo sapiens) (UniProt P16581); assay: BSK_IMphg_ESelectin: BioMAP Diversity Plus: IMphg Assay for Eselectin Biomarker Activity (AID 2284291); details: primary human endothelial cells with macrophages
Method in brief: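 Analysed against DMSO baseline in the positive fitting direction, this endpoint is an ELISA read of E-selectin. It comes from human venular endothelial cells co-cultured with macrophages, sampled 24 h post-dose.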

[4] = read-out: Thrombomodulin, THBD (gene 7056); assay: BSK_LPS_Thrombomodulin: BioMAP Diversity Plus: LPS Assay for Thrombomodulin Biomarker Activity (AID 2284296); details: primary human HUVEC with PBMC
Method in brief: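 Thrombomodulin on the surface of LPS-activated endothelial/PBMC co-cultures was quantified by ELISA at 24 hours post-dosing, with DMSO as baseline. Parallel SRB total-protein staining flagged overt cytotoxicity.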

CD69, CD69 (gene 969) = assay: BSK_LPS_CD69: BioMAP Diversity Plus: LPS Assay for CD69 Biomarker Activity (AID 2284303); details: primary human HUVEC with PBMC
Method in brief: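 CD69 surface levels were read by ELISA after 24 h chemical treatment of an LPS-stimulated HUVEC plus PBMC co-culture; positive-direction fit against DMSO vehicle.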

[5] = IUF_NPC2c_oligodendrocyte_migration_120hr: Leibniz Research Institute for Environmental Medicine (IUF) 120-hour Neural Progenitor Cell Migration Assay for Oligodendrocyte Migration (NPC2c) (AID 2284297);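 note: O4-positive oligodendrocyte migration distance divided by radial glia migration distance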
Method in brief: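 hNPC spheres (GW 16-19 cortex), PDL/laminin, DMEM/F12 3:1 + 1% N2, 37C. Dosing day 0–5, half feed day 3, DMSO ≤0.1%. Fixed 120 h; O4 ICC + Hoechst, HCI. Readout: mean oligodendrocyte distance from sphere edge / radial glia distance.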

[6] = IUF_NPC2a_radial_glia_migration_120hr: Leibniz Research Institute for Environmental Medicine (IUF) 120-hour Neural Progenitor Cell Migration Assay for Radial Glia Migration (NPC2a) (AID 2284298)
Method in brief: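 Hoechst-stained nuclei imaged at 120 h; algorithm maps sphere core by densest nuclei, sets migration edge at density threshold, gives radial glia migration distance (um) per well vs DMSO. hNPC spheres (0.3 mm), PDL/laminin, DMEM/F12 3:1 + 1% N2.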

[7] = IUF_NPC2a_radial_glia_migration_72hr: Leibniz Research Institute for Environmental Medicine (IUF) 72-hour Neural Progenitor Cell Migration Assay for Radial Glia Migration (NPC2a) (AID 2284299)
Method in brief: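 Readout: mean of four manual brightfield measurements of radial glia migration distance (um) at 72 h. hNPC spheres (0.3 mm) exposed to 7 compound concentrations plus solvent control on PDL/laminin, 37C, 5% CO2; activity fitted relative to DMSO.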

[8] = IUF_NPC2b_neuronal_migration_120hr: Leibniz Research Institute for Environmental Medicine (IUF) 120-hour Neural Progenitor Cell Migration Assay for Neuron Migration (NPC2b) (AID 2284300)
Method in brief: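 hNPC spheres, PDL/laminin, DMEM:F12 3:1 + 1% N2, 37C/5% CO2; 7 concentrations + solvent control (DMSO ≤0.1%), 5 d exposure, half-feed day 3. Fix 120 h, TUBB3 ICC, HCI: mean neuron migration distance ÷ glia distance.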

[9] = IUF_NPC3_neuronal_differentiation_120hr: Leibniz Research Institute for Environmental Medicine (IUF) 120-hour Neuronal Differentiation Assay (NPC3) (AID 2284301)
Method in brief: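 Value is percent TUBB3-positive neurons among Hoechst-stained nuclei in the migration area, scored by trained CNN after 120 h differentiation. Primary hNPC spheres on poly-D-lysine/laminin, N2 medium, continuous dosing from day 0, half-refeed day 3; DMSO reference.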

[10] = IUF_NPC4_neurite_length_120hr: Leibniz Research Institute for Environmental Medicine (IUF) 120-hour Neuronal Morphology Assay for Neurite Length (NPC4) (AID 2284302)
Method in brief: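 Neurite length, the mean in um across TUBB3-stained neurons, is derived by skeletonization of high-content images after 120 h differentiation. Compound exposure, 7 concentrations plus solvent control, ran from plating of hNPC spheres on poly-D-lysine/laminin, with medium half-replaced on day 3.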

[11] = IUF_NPC5_oligodendrocyte_differentiation_120hr: Leibniz Research Institute for Environmental Medicine (IUF) 120-hour Oligodendrocyte Differentiation Assay (NPC5) (AID 2284304; active = hit-call score of the fitted dose curve at least 0.9, where 1 is the maximum;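 note: primary human fetal neural progenitor spheres plated to migrate and differentiate; share of O4-positive cells among Hoechst nuclei found by CNN image analysis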)
Method in brief: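 hNPC spheres, fetal cortex GW 16-19; PDL/laminin, DMEM:F12 3:1 + 1% N2, 37C/5% CO2; 7 concentrations + solvent control, 5 d exposure, half-change day 3. Readout: %O4+ of Hoechst+ nuclei in migration area, CNN classification; DMSO baseline.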

[12] = IUF_NPC4_neurite_area_120hr: Leibniz Research Institute for Environmental Medicine (IUF) 120-hour Neuronal Morphology Assay for Neurite Area (NPC4) (AID 2284305; active = hit-call score of the fitted dose curve at least 0.9, where 1 is the maximum)
Method in brief: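 Neurite area (pixels, nuclei excluded) of TUBB3-positive neurons from hNPC spheres differentiating 5 days under continuous exposure at 37 C, 5% CO2. High-content imaging; loss of signal versus DMSO control across 7 concentrations.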

[13] = IUF_NPC2-5_cytotoxicity_72hr: Cytotoxicity Assessment at 72 hours in the Leibniz Research Institute for Environmental Medicine (IUF) Neural Progenitor Cell Migration and Differentiation Assay for Cytotoxicity (NPC2-5) (AID 2284306; active = hit-call score of the fitted dose curve at least 0.9, where 1 is the maximum;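 note: LDH release into supernatant measured by resorufin fluorescence marking membrane damage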)
Method in brief: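 Membrane-integrity cytotoxicity at 72 h, read as LDH-driven resorufin fluorescence in supernatant. hNPC spheres from fetal cortex differentiate on coated plates in N2 medium, 37C, 5% CO2; seven serial compound concentrations plus solvent control (DMSO ≤0.1%).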

[14] = IUF_NPC2-5_cytotoxicity_120hr: Cytotoxicity Assessment at 120 hours in the Leibniz Research Institute for Environmental Medicine (IUF) Neural Progenitor Cell Migration and Differentiation Assay (NPC2-5) (AID 2284307; active = hit-call score of the fitted dose curve at least 0.9, where 1 is the maximum)
Method in brief: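 hNPC spheres on PDL/laminin, N2 medium, 37C; 7 concs + solvent control, DMSO ≤0.1%; 5-day exposure, half medium changed day 3. LDH in supernatant at 120 h, resazurin→resorufin fluorescence, gain-of-signal.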

[15] = IUF_NPC2-5_cell_number_120hr: Cell Number Assessment at 120 hours in the Leibniz Research Institute for Environmental Medicine (IUF) Neural Progenitor Cell Migration and Differentiation Assay (NPC2-5) (AID 2284308);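 note: count of Hoechst-stained nuclei in migration zone around plated human neural progenitor spheres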
Method in brief: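 Hoechst-stained nuclei within the migration area were counted by automated high content imaging after 120 h. Single hNPC spheres differentiated on poly-D-lysine/laminin in DMEM/F12 (3:1) with 1% N2, compound present throughout, DMSO ≤0.1%.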

[16] = IUF_NPC2-5_viability_120hr: Viability Assessment at 120 hours in the Leibniz Research Institute for Environmental Medicine (IUF) Neural Progenitor Cell Migration and Differentiation Assay (NPC2-5) (AID 2284312)
Method in brief: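 Alamar blue resorufin fluorescence read after 5 days of differentiation, with compound present from day 0 and replenished at day 3. Primary hNPC spheres on laminin-coated plates, 37C; seven concentrations plus solvent control, fitted against DMSO.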

Measured: AC50

Sequence of E-selectin (Homo sapiens) (P16581 whole entry, looked up): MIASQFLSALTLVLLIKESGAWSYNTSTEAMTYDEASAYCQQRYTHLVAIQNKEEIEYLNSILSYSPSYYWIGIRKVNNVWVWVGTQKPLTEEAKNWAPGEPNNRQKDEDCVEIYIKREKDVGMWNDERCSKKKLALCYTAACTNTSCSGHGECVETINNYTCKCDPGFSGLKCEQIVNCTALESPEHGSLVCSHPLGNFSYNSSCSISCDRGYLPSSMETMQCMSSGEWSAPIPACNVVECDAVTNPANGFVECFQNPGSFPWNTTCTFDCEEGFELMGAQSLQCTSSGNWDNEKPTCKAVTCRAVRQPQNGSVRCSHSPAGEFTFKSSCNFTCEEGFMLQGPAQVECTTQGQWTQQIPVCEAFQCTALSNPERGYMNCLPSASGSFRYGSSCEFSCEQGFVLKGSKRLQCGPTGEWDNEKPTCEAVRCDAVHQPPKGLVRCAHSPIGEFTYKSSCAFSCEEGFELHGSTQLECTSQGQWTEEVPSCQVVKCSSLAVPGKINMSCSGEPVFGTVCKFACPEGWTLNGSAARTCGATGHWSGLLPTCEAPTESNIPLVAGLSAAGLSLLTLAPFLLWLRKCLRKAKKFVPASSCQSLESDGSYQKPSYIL

OCC(F)(F)OC(F)(F)C(F)(F)OC(F)(F)CO
active: [2] 334 nM
inactive: [1] | [2] | [3] | [4] | CD69, CD69 (gene 969)

CCOP(=S)(OCC)SCSCC
not listed: [1] | [2] | [3] | [4] | CD69, CD69 (gene 969)
inactive: all other assays above

CCOc1ccc(C(C)(C)COCc2cccc(Oc3ccccc3)c2)cc1
not listed: [1] | [2] | [3] | [4] | CD69, CD69 (gene 969)
inactive: all other assays above

CCCCOCCOP(=O)(OCCOCCCC)OCCOCCCC
active: [11] 3.24 µM
not listed: [1] | [2] | [3] | [4] | CD69, CD69 (gene 969) | [13]
inactive: all other assays above

COP(=O)(CCC(=O)NCO)OC
active: CD69, CD69 (gene 969) 0.15 µM
inactive: [1] | [4] | CD69, CD69 (gene 969)

OCC(F)(F)OC(F)(F)C(F)(F)OC(F)(F)C(F)(F)OC(F)(F)F
inactive: [1] | [4] | CD69, CD69 (gene 969)
active: [2] 26.6 µM and 47.5 µM | [3] 38.6 µM and 44.3 µM | CD69, CD69 (gene 969) 6.46 µM

CO/N=C(/C(=O)OC)c1ccccc1COc1ccccc1C
active: [6] 22.9 µM | [7] 21 µM | [9] 2.33 µM | [11] 13.9 µM | [15] 19.7 µM
inactive: [5] | [8] | [10] | [12] | [13] | [14] | [16]

FC(F)(F)C(F)(C(F)(F)F)C(F)(F)C(F)(F)CC1CO1 (centres undefined)
active: [1] 0.319 µM
inactive: [1] | [2] | [3] | [4] | CD69, CD69 (gene 969)

O=P(Oc1ccccc1)(Oc1ccccc1)Oc1ccccc1
active: [6] 11 µM
not listed: [1] | [2] | [3] | [4] | CD69, CD69 (gene 969)
inactive: all other assays above

O=C(O)C(F)(F)OC(F)(F)C(F)(F)OC(F)(F)C(=O)O
inactive: [1] | [2] | [3] | [4] | CD69, CD69 (gene 969)

COC(=O)C(F)(F)C(F)(F)OC(F)(C(F)(F)F)C(F)(F)OC(F)=C(F)F (centres undefined)
inactive: [1] | [2] | [3] | [4] | CD69, CD69 (gene 969)

OCC(F)(F)OC(F)(F)C(F)(F)OC(F)(F)C(F)(F)OC(F)(F)CO
inactive: [1] | [2] | [3] | [4] | CD69, CD69 (gene 969)
active: [1] 8.46 µM | [3] 5.2 µM | [4] 4.54 µM
